Assay results taken from PubChem BioAssay (NCATS).
Inconclusive results are not listed. Calls of active or inactive are those of the source. The call rests on the fitted dose curve; in most records, active means well fitted cell-killing curve with a large enough effect; inconclusive means small, poorly fitted or top-dose-only effect; inactive means no such curve, though single readings can be large or run the other way.

test: qHTS of pediatric cancer cell lines to identify multiple opportunities for drug repurposing: Primary screen for Rh41 cells (AID 1347108); settings: Rh41 rhabdomyosarcoma viability, CellTiter-Glo luminescence, 48 h; series mostly up to 46 µM; activity change, negative = cytotoxic: at the top concentration; further: nearly all actives have a fitted effect of over 70% in size;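 on activity change, negative = cytotoxic: luminescence drop marks cytotoxic hits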
Description: Drug repurposing or repositioning has been offered as a strategy for drug development in oncology programs. This approach has special potential for childhood cancers and other rare or orphan diseases, where the expected return on new drug development has been a disincentive to pharmaceuticals. […] In this project we exploit the poly-pharmacology of drugs to discover new indications via phenotypic screening of a panel of 19 well-characterized cell lines derived from solid tumors seen in children and adolescents. The goal is to identify approved drugs with previously unrecognized anticancer properties that has the potential to reveal new mechanisms and biological processes involved in carcinogenesis or drug resistance. We employed a titration-based paradigm (quantitative high-throughput screening or qHTS), where all compounds were tested at multiple concentrations for their effect on cell viability. Concentration-response curves (CRCs) were derived directly from the primary screen, and both potency and efficacy values were used to identify compounds with robust bioactivity profiles. We screened the NIH Chemical Genomics Center (NCGC) Pharmaceutical Collection (NPC) and Mechanism Interrogation Plate (MIPE) small molecule collections of approved and investigational compounds against these cell lines; and measured metabolically active cells after 48 hours of compound treatment as a proxy for cell viability. […] Assay Submitter: Nathalia J. Martinez, National Center for Advancing Translational Sciences, National Institutes of Health, Rockville, MD, USA; email: natalia.martinez@nih.gov Shen, M et al. Quantitative high-throughput phenotypic screening of pediatric cancer cell lines identifies multiple opportunities for drug repurposing. Oncotarget 2017 Dec 19;9(4):4758-4772. PMID 29435139.
The cells were obtained from University of North Carolina (UNC), Pediatric Preclinical Testing Program (PPT), and Coriell Institute (CI). qHTS cell viability assay: Cells were assayed in growth media at a density of 500-1,000 cells/well. Five microliters of cells were dispensed into 1,536-well, white, solid-bottom, TC-treated plates (Greiner Bio One) using a multidrop dispenser and incubated at 37 degrees C, 5% CO2, under a humidified atmosphere for 5 hours. Twenty-three nanoliters of compounds and controls (neutral control DMSO or positive control bortezomib at final concentration of 2.3 µM) were subsequently transferred by Kalypsys pintool. For primary screens, the MIPE collection was tested at 11-point dilutions (final concentrations range from 0.78 nM to 46 µM) and the NPC collection at 8-point dilutions (final concentrations range from 0.59 nM to 46 µM). Compounds tested in follow-up screens were assayed at 11-point dilutions. Cells were incubated for 48 hours, followed by addition of 3 µL of CellTiter-Glo (Promega). After a 15 min incubation at room temperature, samples were analyzed for luminescence intensity using a ViewLux High-throughput CCD imager equipped with clear filters.
Potency means the concentration at half of the fitted maximal effect.

| SMILES | activity change, negative = cytotoxic | Potency |
| --- | --- | --- |
| O=C(NC(=O)c1c(F)cccc1F)Nc1cc(Cl)c(OC(F)(F)C(F)C(F)(F)F)cc1Cl (stereo not given) | 23.3% (inactive) | – |
| CC(C)[N+](C)(CCC(C(N)=O)(c1ccccc1)c1ccccc1)C(C)C | -2.89% (inactive) | – |
| CCOP(=S)(OCC)O/N=C(\C#N)c1ccccc1 | 10.8% (inactive) | – |
| O=C1CN2CCOC2(c2ccccc2Cl)c2cc(Cl)ccc2N1 (stereo not given) | 17.3% (inactive) | – |
| C[C@]12CC[C@H]3[C@@H](CC=C4C[C@@H](O)CC[C@@]43C)[C@@H]1CC[C@@H]2O | 18.6% (inactive) | – |
| NC(=O)CN1CCCC1=O | 24.3% (inactive) | – |
| CCOC(=O)c1ncn2c1CN(C)C(=O)c1c(I)cccc1-2 | 22.3% (inactive) | – |
| Sc1ccccc1Cl | 8.99% (inactive) | – |
| Nc1ccc(N)cc1 | 19.2% (inactive) | – |
| CCOC(=O)NC(C)(C)Cc1ccc(Cl)cc1 | 5.65% (inactive) | – |
| CC[C@]1(O)CC[C@H]2[C@@H]3CCC4=CCCC[C@@H]4[C@H]3CC[C@@]21C | -12.3% (inactive) | – |
| C1CN2CCC1CC2 | 31.3% (inactive) | – |
| C[C@]12CC[C@H]3[C@@H](CCC4=CC(=O)CC[C@@]43C)[C@@H]1CC[C@@H]2C(=O)O | 27.4% (inactive) | – |
| CN1CCc2cc(Cl)c(O)cc2[C@H]2c3ccccc3CC[C@@H]21 | -6.28% (inactive) | – |
| CC(C)NCC(O)c1ccc(N)c(C#N)c1 (stereo not given) | 25.6% (inactive) | – |
| C[C@]12C=CC(=O)C=C1CC[C@@H]1[C@@H]2CC[C@@]2(C)[C@H]1CC[C@]2(C)O | 0.899% (inactive) | – |
| Cc1nnc2n1-c1sc(CCC(=O)N3CCOCC3)cc1C(c1ccccc1Cl)=NC2 | 5.9% (inactive) | – |
| CC1COC2(c3ccccc3Cl)c3cc(Cl)ccc3NC(=O)CN12 (stereo not given) | 20.4% (inactive) | – |
| COc1ccc2[nH]cc(CCN(C(C)C)C(C)C)c2c1 | -3.17% [at 92.7 µM] (inactive) | – |
| CCN(CC)C(C)C(=O)c1ccccc1 (stereo not given) | 36.2% (inactive) | – |

| SMILES | activity change, negative = cytotoxic | Potency |
| --- | --- | --- |
| C[C@]12CC[C@H]3[C@@H](CCC4=CC(=O)CC[C@@H]43)[C@@H]1CC[C@@H]2O | 21.8% (inactive) | – |
| CCNc1nc(Cl)nc(NCC)n1 | 5.67% (inactive) | – |
| CN1C2CCC(C)(C)C1CC(OC(=O)C(O)(c1cccs1)c1cccs1)C2 (stereo not given) | 10.1% (inactive) | – |
| CCS(=O)(=O)C(C)(C)S(=O)(=O)CC | -6.08% (inactive) | – |
| CNC(=O)NC(O)C(Cl)(Cl)Cl (stereo not given) | 6.37% (inactive) | – |
| CCCC(C)C1(CC)C(=O)N=C(S)NC1=O (stereo not given) | 26.4% (inactive) | – |
| Cc1ccc([N+](=O)[O-])[c]2c1[O][Hg]2 | – | 0.668 µM (active) |
| COP(=S)(OC)Oc1ccc(S(N)(=O)=O)cc1 | 28.4% (inactive) | – |
| CCCCCCCCC(=O)NCc1ccc(O)c(OC)c1 | -6.22% (inactive) | – |
| CCC(OC(C)=O)C(CC(C)NC)(c1ccccc1)c1ccccc1 (stereo not given) | – | 31 µM (active) |
| CC(CC(C#N)(c1ccccc1)c1ccccc1)N(C)C (stereo not given) | -25% [at 92.7 µM] (inactive) | – |
| CC[C@H]1C[C@@H]2C[C@H]3c4[nH]c5ccc(OC)cc5c4CCN(C2)[C@@H]13 | – | 30 µM (active) |
| O=C(N[C@H]1N=C(c2ccccc2F)c2cccc3c2N(CC3)C1=O)c1cc2ccccc2[nH]1 | 16.2% (inactive) | – |
| CCCCCCCCCCCC[N+](C)(C)CCOc1ccccc1 | – | 16.8 µM (active) |
| CCN(CC)Cc1nccn1-c1ccc([N+](=O)[O-])cc1C(=O)c1ccccc1Cl | 1.46% (inactive) | – |
| CCOC(=O)c1cncn1C(C)c1ccccc1 (stereo not given) | 18% (inactive) | – |
| c1cc2c(c(N3CCNCC3)c1)OCCO2 | 19% (inactive) | – |
| C[C@H]1CNCCc2ccc(Cl)cc21 | 18.6% (inactive) | – |
| CN1[C@@H]2CC[C@H]1CC(OC(=O)c1cc(Cl)cc(Cl)c1)C2 (stereo not given in full) | -10.7% (inactive) | – |
| C[C@@H]1CN(C2CCC(C#N)(c3ccc(F)cc3)CC2)CC[C@]1(C(=O)O)c1ccccc1 (stereo not given in full) | 13.7% (inactive) | – |
